In PMC13083723 (Patterns, 2026) one finds result_ITMP data, which are given here for 69 compounds.

Screen size: about 5,400 compounds; about 190 (3.5%) showed an effect of 50% or more. The sample as a whole holds a higher share of strong results than the screen did. Positions of bridges follow the written chain, without caps; N, C: chain ends. Non-standard residues stand in square brackets, D forms with d. Residues, ends and D or L forms follow the SMILES beside them. *: point of attachment. Heptanoyl(5-Me) = CCC(C)CCCC(=O)*; Dab = NCC[C@H](N)C(=O)O

The subject of this assay is Vero-E6. Description: primary screen, phospholipidosis by LipidTOX staining; higher = more effect of the substance. The note with it: 10 µM. The method, boiled down: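 Drug-induced phospholipidosis detected with HCS LipidTOX Red reagent in Vero-E6 cells. Compounds tested at 10 μM, with amiodarone (10 μM) as positive control and DMSO (0.1 v/v %) as vehicle.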
For `CN1CCC(COc2cnc(-c3cccc(Cn4nc(-c5cccc(C#N)c5)ccc4=O)c3)nc2)CC1`, the result_ITMP is 2.15%.
For `CC(C)(COP(=O)([O-])OP(=O)([O-])OC[C@H]1O[C@@H](n2cnc3c(N)ncnc32)[C@H](O)[C@@H]1OP(=O)([O-])O)[C@@H](O)C(=O)NCCC(=O)NCCS`, the result_ITMP worked out at -4.31%.
Then `CNCCCC1(c2ccccc2)OC(C)(C)c2ccccc21` (stereo not drawn), with 29.5%.
Then `COc1cc(C(=O)NC2CCN(C)CC2)c(F)cc1Nc1ncc2c(n1)N(C1CCCC1)CC(F)(F)C(=O)N2C`, with 69.4%; and `CN(C)CCCOc1nn(Cc2ccccc2)c2ccccc12`, with 51.2%.
With `O=c1c(-c2ccc(O)cc2)coc2c(O[C@@H]3O[C@H](CO)[C@@H](O)[C@H](O)[C@H]3O)c(O)ccc12`, the result_ITMP is given as -5.15%.
With `Clc1ccc2c(c1)C(N1CCNCC1)=Nc1ccccc1O2`, the result_ITMP worked out at 70%.
Then `Cc1cnc(Nc2ccc(OCCN3CCCC3)cc2)nc1Nc1cccc(S(=O)(=O)NC(C)(C)C)c1`, with 122%; and `CN(C(=O)Cc1ccccc1)C(CN1CCCC1)c1ccccc1` (stereo not drawn), with 6.1%; and `CN1[C@@H]2CC[C@H]1C[C@@H](OC(=O)C(O)c1ccccc1)C2` (stereo partly drawn), with -3.26%.
Then `CCOc1cc(C(=O)N2CCC(N3CCN(C)CC3)CC2)ccc1Nc1ncc2c(n1)N(C1CCCC1)c1ccccc1C(=O)N2C`, with 14.1%; and `Oc1ccnc(S)n1`, with -2.88%; and `NC[C@@](O)(c1ccc(Cl)cc1)c1ccc(-c2cn[nH]c2)cc1`, with 63.1%.
Take `O=C(O)c1cnn(-c2nc3cc(Cl)c(OC(F)(F)F)cc3[nH]2)c1`: the result_ITMP was -2.3%.
Take `Cc1[nH]c(/C=C2\C(=O)Nc3ccc(S(=O)(=O)N(C)c4cccc(Cl)c4)cc32)c(C)c1C(=O)N1CCN(C)CC1`: the result_ITMP is on record as 7.98%.
Then `Cc1cc(CN)cc(C)c1NC(=O)c1ccc(-c2cc(Cl)ccc2Cl)o1`, with 36.2%; and `COc1cc2c(cc1O)C(CCc1ccc(Cl)cc1)N(C)CC2` (stereo not drawn), with 64%.
As to `CN[C@@H]1Cc2cccc3nc(O)n(c23)C1`, the result_ITMP was 5.61%.
In the case of `Fc1cc(F)c2c(c1)[C@H]1C=CC[C@H]1C(c1cccnc1)N2` (mixture of isomers), the result_ITMP is given as -14.4%.
Then `O=C(O[C@H]1C[C@H]2CC[C@@H](C1)[N+]21CCCC1)C(O)(c1ccccc1)c1ccccc1`, with -3.78%; and `O=C(CCCN1CCC(O)(c2ccc(Br)cc2)CC1)c1ccc(F)cc1`, with 14.8%; and `CCN1C(=O)CN=C2NC=C(c3ccc(-c4nnc[nH]4)nc3C)N=C21`, with -2.57%.
Then `CC1(C)[C@@H]2CC[C@@]1(C)C(=O)C2` [R4A_0000828_001 / SPE_K15714472], with -1%; and `CC/C(=C(\c1ccc(OCCN(C)C)cc1)c1cccc(O)c1)c1ccccc1`, with 77.7%.
Then `CC[N+](CC)(CCNC(=O)C(=O)NCC[N+](CC)(CC)Cc1ccccc1Cl)Cc1ccccc1Cl`, with -0.68%; and `COCCCOc1ccnc(CS(=O)c2nc3ccccc3[n-]2)c1C` (stereo not drawn), with -0.77%; and `CC[C@H](/C=C/[C@@H](C)[C@H]1CC[C@H]2[C@@H]3CC=C4C[C@@H](O)CC[C@]4(C)[C@H]3CC[C@]12C)C(C)C`, with -2.7%.
Turning to `Cc1cc(/C=C2\SC(=O)N(c3ccccc3)C2=O)c(C)n1-c1cccnc1`, the result_ITMP amounted to -6.01%.
Then `OCCOCCN1CCN(C2=Nc3ccccc3Sc3ccccc32)CC1`, with 22.1%; and `NC(CSC(c1ccccc1)(c1ccccc1)c1ccccc1)C(=O)O` (stereo in doubt), with -1.96%.
Under `CN1CCN(CCCN2c3ccccc3Sc3ccc(Cl)cc32)CC1` stands 38.9%; under `COc1cc(CCc2cc(NC(=O)c3ccc(N4C[C@@H](C)N[C@@H](C)C4)cc3)n[nH]2)cc(OC)c1`, 30.8%; under `CCCC(=O)[O-]`, -6.95%.
For `CN(C)CCC(c1ccc(Cl)cc1)c1ccccn1` (stereo not drawn) [R4A_0004036_001 / SPE_A04553218], the result_ITMP is 16%.
In the case of `CC(C)(C)C(=O)CN1C(=O)[C@H](NC(=O)Nc2cccc(C(=O)O)c2)CN(C2CCCCC2)c2ccccc21`, the result_ITMP was -0.97%.
Then `C[C@]12C=CC(=O)C=C1CCC1C2[C@@H](O)C[C@@]2(C)C1CC[C@]2(O)C(=O)COC(=O)CCC(=O)O` (stereo partly drawn), with -5.57%.
On to `C[C@]12CC[C@H](O)CC1=CCC1C2CC[C@]2(C)C(=O)CC[C@@H]12` (stereo partly drawn), for which the result_ITMP is given as 13.7%.
Then `C[C@@H]1CCO[C@H]2Cn3cc(C(=O)NCc4ccc(F)cc4F)c(=O)c(O)c3C(=O)N12`, with -4.23%; and `CC(C)[C@@H](C)/C=C/[C@@H](C)[C@H]1CC[C@H]2C3=CC=C4C[C@@H](O)CC[C@]4(C)[C@H]3CC[C@]12C`, with -5.48%.
Then `C=C[C@@]1(C)CC(=O)[C@]2(O)[C@@]3(C)[C@@H](O)CCC(C)(C)[C@@H]3[C@H](O)[C@H](OC(C)=O)[C@@]2(C)O1`, with -2.23%; and `C[C@H](CCC(=O)O)[C@H]1CC[C@H]2[C@@H]3CC[C@@H]4C[C@H](O)CC[C@]4(C)[C@H]3C[C@H](O)[C@]12C`, with 0.11%; and `Cc1ccc(Oc2ccccc2-c2csc(NC3=NCCCN3)n2)c(C)c1`, with 6.61%.
Then `COc1ccc(-c2ccc3c(N4CCOCC4)nc(N4C[C@@H](C)O[C@@H](C)C4)nc3n2)cc1CO`, with 1.47%; and `CCN(CC)CCNC(=O)COc1ccc(OC)cc1`, with -4.1%; and `CN(C(=O)Cc1ccc(Cl)c(Cl)c1)[C@H](CN1CCCC1)c1ccccc1`, with 53.5%.
Consider `O=C([O-])CCCc1ccccc1`, for which the result_ITMP is listed as 0.94%.
For the compound `O=C(c1ccc(F)c(F)c1Nc1ccc(I)cc1F)N1CC(O)([C@@H]2CCCCN2)C1`, the result_ITMP was 78.8%.
Then `CC1(C)CC[C@]2(C(=O)O)CC[C@]3(C)[C@H](C(=O)C=C4[C@@]5(C)C=C(C#N)C(=O)C(C)(C)[C@@H]5CC[C@]43C)[C@@H]2C1`, with -1.94%; and `CCc1cccc(CC)c1NC(=O)c1nn(C)c2c1CCc1cnc(Nc3ccc(C(=O)NC4CCN(C)CC4)cc3OC(F)(F)F)nc1-2`, with 7.96%.
Under `NCCCC(O)(P(=O)([O-])O)P(=O)(O)O` stands 0.52%; under `COc1ccc2cc1Oc1ccc(cc1)C[C@H]1c3c(cc4c(c3Oc3cc5c(cc3OC)CCN(C)[C@@H]5C2)OCO4)CCN1C`, 57%.
Under `CCC(=O)O[C@@H]1CC(=O)O[C@H](C)C/C=C/C=C/[C@H](OC(C)=O)[C@H](C)C[C@H](CC=O)[C@H](O[C@@H]2O[C@H](C)[C@@H](O[C@H]3C[C@@](C)(OC(C)=O)[C@@H](OC(=O)CC)[C@H](C)O3)[C@H](N(C)C)[C@H]2O)[C@H]1OC` stands 7.16%.
For `c1cnc2c([O][Ga]([O]c3cccc4cccnc34)[O]c3cccc4cccnc34)cccc2c1`, the result_ITMP is listed as 5.3%.
Then `CCOc1cc(C(C)(C)C)ccc1C1=N[C@@](C)(c2ccc(Cl)cc2)[C@@](C)(c2ccc(Cl)cc2)N1C(=O)N1CCN(CCCS(C)(=O)=O)CC1`, with 106%; and `CC(CC(C(N)=O)(c1ccccc1)c1ccccc1)N(C)C` (stereo not drawn), with -2.3%.
Under `COc1cc2ncc(-c3ccccc3)nc2cc1OC` stands -10.1%; under `CCOc1cc2ncc(C#N)c(Nc3ccc(F)c(Cl)c3)c2cc1NC(=O)/C=C/CN(C)C`, 73.9%.
Under `CN1CCN(c2nc3ccccc3nc2Cl)CC1` stands 5.5%; under `O=C([O-])Cc1ccccc1Nc1c(Cl)cccc1Cl`, -2.2%.
For the compound `Cc1ccc(Sc2ccccc2N2CCNCC2)c(C)c1`, the result_ITMP amounted to 57.3%.
Under `CCOc1cc(N2CCC(O)CC2)ccc1Nc1ncc2c(n1)N(C)c1ccccc1C(=O)N2C` stands 4.79%.
Then `Cc1cc(Nc2ccc(NC(=O)c3ccc(Nc4ccnc5ccccc45)cc3)cc2)nc(N)n1`, with 13.5%.
Under `CCOc1cc2ncc(C#N)c(Nc3ccc(OCc4ccccn4)c(Cl)c3)c2cc1NC(=O)/C=C/CN(C)C` stands 0.53%; under `O[C@@H]1CCCC[C@H]1N1CCC(c2ccccc2)CC1` (racemic), -4.38%.
For the compound `C[C@H](/C=C/[C@H](C)C(C)(C)O)[C@H]1CC[C@H]2/C(=C/C=C3C[C@@H](O)C[C@H](O)C3)CCC[C@]12C`, the result_ITMP turned out to be -0.26%.
Then `O=C(N[C@H]1CN2CCC1CC2)c1ccc(Cl)cc1`, with -0.98%.
Then `CC[C@@H](C)C[C@@H](C)CCCCCCCCC(=O)N[C@H]1C[C@@H](O)[C@@H](NCCN)NC(=O)[C@@H]2[C@@H](O)CCN2C(=O)[C@H]([C@H](O)CCN)NC(=O)[C@H]([C@H](O)[C@@H](O)c2ccc(O)cc2)NC(=O)[C@@H]2C[C@@H](O)CN2C(=O)[C@H]([C@@H](C)O)NC1=O`, with -8.5%.
Then `CSc1ccccc1Nc1nc(N2CCNCC2)nc2c(NCC3CC3)ncnc12`, with 79.3%; and `CCC(C)CCCC(=O)N[C@@H](CCN)C(=O)N[C@H](C(=O)N[C@@H](CCN)C(=O)N[C@H]1CCNC(=O)[C@H]([C@@H](C)O)NC(=O)[C@H](CCN)NC(=O)[C@H](CCN)NC(=O)[C@H](CC(C)C)NC(=O)[C@@H](CC(C)C)NC(=O)[C@H](CCN)NC1=O)[C@@H](C)O` (stereo partly drawn) [R4A_0005175_001 / SPE_A18924964] ({Heptanoyl(5-Me)}-[Dab]T[Dab][Dab][Dab][dL]L[Dab][Dab]T; lactam 4-C), with -1.3%.
